Data taken from PubChem BioAssay (EPA / NIEHS).
Records with an inconclusive call do not appear. Activity calls are given as the source filed them. Rule for the calls, unless noted: active = hit-call score of the fitted dose curve at least 0.9, where 1 is the maximum; inactive = score below 0.9.

Key:
[1] = read-out: Interleukin-8 (IL8), CXCL8 (gene 3576); assay: BSK_3C_IL8: BioMAP Diversity Plus: 3C Assay for Interleukin-8 (IL8) Biomarker Activity (AID 2283020); conditions: primary human endothelial cells (HUVEC); actives raise or lower the signal
How it was run: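 ELISA read-out of IL-8 from human umbilical vein endothelium, measured 24 h after chemical dosing. Activity is expressed relative to DMSO negative control, with both increases and decreases fitted.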

[2] = read-out: Monokine induced gamma interferon (MIG), CXCL9 (gene 4283); assay: BSK_3C_MIG: BioMAP Diversity Plus: 3C Assay for Monokine induced gamma interferon (MIG) Biomarker Activity (AID 2283021); conditions: primary human endothelial cells (HUVEC); actives raise or lower the signal;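 for AC50: MIG protein level measured by immunoassay in the treated endothelial cultures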
How it was run: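 Read-out is ELISA detection of MIG on human umbilical vein endothelial cells, taken 24 h after dosing. Gain or loss of signal was scored relative to DMSO controls using bidirectional curve fitting.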

[3] = molecular target: human Vitamin D Receptor (VDR), VDR (gene 7421) (UniProt P11473); assay: ATG_VDR_TRANS: Attagene TRANS-FACTORIAL HepG2 Assay for human Vitamin D Receptor (VDR) (AID 2283022; active = hit-call score of the fitted dose curve at least 0.9, where 1 is the maximum)
Chain of human Vitamin D Receptor (VDR), VDR (gene 7421) (P11473 whole entry, looked up, the tested form may be a part): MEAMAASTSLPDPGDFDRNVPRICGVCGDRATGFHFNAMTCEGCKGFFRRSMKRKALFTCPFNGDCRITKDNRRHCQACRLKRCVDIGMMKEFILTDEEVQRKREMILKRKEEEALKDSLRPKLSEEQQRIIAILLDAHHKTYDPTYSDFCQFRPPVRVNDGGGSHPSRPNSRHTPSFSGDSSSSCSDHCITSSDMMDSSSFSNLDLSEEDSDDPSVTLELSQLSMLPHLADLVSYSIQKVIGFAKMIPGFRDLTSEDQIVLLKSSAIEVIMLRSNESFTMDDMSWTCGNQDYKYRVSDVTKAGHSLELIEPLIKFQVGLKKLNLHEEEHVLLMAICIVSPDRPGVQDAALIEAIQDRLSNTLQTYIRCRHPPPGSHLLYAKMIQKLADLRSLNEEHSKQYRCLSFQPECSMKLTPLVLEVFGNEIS
How it was run: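 Transactivation by an exogenous VDR-Gal4 chimera in transiently transfected HepG2 cells was measured as reporter transcript level 24 hours after chemical treatment. RT-PCR products were analysed by capillary electrophoresis and fitted in the positive direction relative to DMSO.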

[4] = BSK_3C_SRB: Viability Assessment in the BioMAP Diversity Plus: 3C Assay (AID 2283023); conditions: primary human endothelial cells (HUVEC);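 note: fitted both ways against DMSO so a hit may be signal rise or drop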
How it was run: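 Cytotoxicity readout in parallel HUVEC 3C cultures: after 24 h compound exposure, cells fixed with 10% TCA, stained with 0.1% SRB and read at 560 nm. Gain or loss relative to DMSO fitted.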

[5] = BSK_3C_Vis: BioMAP Diversity Plus: 3C Assay for Morphology Visualization (AID 2283025); conditions: primary human endothelial cells (HUVEC);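 note: fitted both ways so gain or loss versus DMSO counts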;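 for AC50: light microscopy image of cell morphology used as background control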
How it was run: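 Chemicals were added to primary human umbilical vein endothelium, cells were incubated 24 h, and morphology was then visualized by light microscopy. Gain or loss of signal was fitted bidirectionally relative to DMSO.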

[6] = read-out: Pselectin, SELP (gene 6403); assay: BSK_4H_Pselectin: BioMAP Diversity Plus: 4H Assay for Pselectin Biomarker Activity (AID 2283026); conditions: primary human endothelial cells (HUVEC); actives raise or lower the signal
How it was run: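 ELISA read-out of P-selectin on human umbilical vein endothelium after 24 h of dosing. Values derive from bidirectional fitting relative to DMSO. Parallel SRB protein staining flagged overt cytotoxicity.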

[7] = BSK_4H_SRB: Viability Assessment in the BioMAP Diversity Plus: 4H Assay (AID 2283027); conditions: primary human endothelial cells (HUVEC);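 note: cells exposed to compound for 24 h before staining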;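 for AC50: curves fitted both ways versus DMSO so AC50 may be loss or gain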
How it was run: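 Absorbance at 560 nm of SRB-stained total protein served as the viability read-out in confluent primary human umbilical vein endothelium 24 h after chemical treatment. Curves were fitted bidirectionally against DMSO as negative control.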

[8] = BSK_BE3C_SRB: Viability Assessment in the BioMAP Diversity Plus: BE3C Assay (AID 2283028); conditions: primary human bronchial epithelial cells;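 for AC50: fitted both ways so AC50 may mark signal gain or loss versus DMSO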
How it was run: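 Cytotoxicity read-out: SRB (0.1%) staining of TCA-fixed (10%) human lung bronchial epithelial cells, absorbance 560 nm, 24 h post-dosing. Curves fitted both directions relative to DMSO.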

[9] = read-out: Thrombomodulin, THBD (gene 7056); assay: BSK_3C_Thrombomodulin: BioMAP Diversity Plus: 3C Assay for Thrombomodulin Biomarker Activity (AID 2283029); conditions: primary human endothelial cells (HUVEC); actives raise or lower the signal
How it was run: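 Read-out is ELISA of thrombomodulin on human umbilical vein endothelium 24 h after chemical dosing. Gain or loss of signal is scored relative to DMSO. Overt cytotoxicity is checked in parallel cultures by sulforhodamine B staining.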

[10] = read-out: Urokinase-type plasminogen activator receptor (uPAR), PLAUR (gene 5329); assay: BSK_4H_uPAR: BioMAP Diversity Plus: 4H Assay for Urokinase-type plasminogen activator receptor (uPAR) Biomarker Activity (AID 2283030); conditions: primary human endothelial cells (HUVEC); actives raise or lower the signal
How it was run: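 uPAR level read by ELISA on HUVEC cultures (BioMAP 4H) 24 h post-dosing, analyzed for gain or loss relative to DMSO. Parallel SRB staining assessed overt cytotoxicity.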

[11] = read-out: Human Leukocyte Antigen - DR isotype (HLADR), HLA-DRA (gene 3122); assay: BSK_BE3C_HLADR: BioMAP Diversity Plus: BE3C Assay for Human Leukocyte Antigen - DR isotype (HLADR) Biomarker Activity (AID 2283032); conditions: primary human bronchial epithelial cells; actives raise or lower the signal
How it was run: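 ELISA read-out of HLA-DR on human lung bronchial epithelial primary cells, measured 24 h post-dosing. Both increases and decreases were scored relative to DMSO vehicle.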

[12] = read-out: Vascular cell adhesion molecule 1 (VCAM1), VCAM1 (gene 7412); assay: BSK_4H_VCAM1: BioMAP Diversity Plus: 4H Assay for Vascular cell adhesion molecule 1 (VCAM1) Biomarker Activity (AID 2283033); conditions: primary human endothelial cells (HUVEC); actives raise or lower the signal
How it was run: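 ELISA read-out of VCAM-1 on human umbilical vein endothelium 24 hours after chemical dosing; gain or loss of signal was fitted relative to DMSO, with sulforhodamine B staining of parallel cultures flagging overt cytotoxicity.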

[13] = read-out: Interferon-gamma inducible Protein 10 (IP10), CXCL10 (gene 3627); assay: BSK_BE3C_IP10: BioMAP Diversity Plus: BE3C Assay for Interferon-gamma inducible Protein 10 (IP10) Biomarker Activity (AID 2283034); conditions: primary human bronchial epithelial cells; actives raise or lower the signal
How it was run: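 Chemical is dosed onto human lung bronchial epithelial primary cells, cultures are incubated 24 h, and IP-10 is then quantified by ELISA. Gain or loss of signal is fitted in both directions relative to DMSO.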

[14] = read-out: Monokine induced gamma interferon (MIG), CXCL9 (gene 4283); assay: BSK_BE3C_MIG: BioMAP Diversity Plus: BE3C Assay for Monokine induced gamma interferon (MIG) Biomarker Activity (AID 2283035); conditions: primary human bronchial epithelial cells; actives raise or lower the signal
How it was run: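 MIG level was determined by ELISA after 24 h chemical treatment of primary human bronchial epithelial cells. Values were fitted bidirectionally with DMSO as the negative control and activity baseline.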

[15] = read-out: Transforming growth factor beta 1 (TGFb1), TGFB1 (gene 7040); assay: BSK_BE3C_TGFb1: BioMAP Diversity Plus: BE3C Assay for Transforming growth factor beta 1 (TGFb1) Biomarker Activity (AID 2283036); conditions: primary human bronchial epithelial cells; actives raise or lower the signal
How it was run: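 Primary human lung bronchial epithelial cells; compound exposure 24 h; TGF-b1 by ELISA; bidirectional fit, DMSO baseline. Parallel SRB total-protein staining for cytotoxicity.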

[16] = read-out: Plasminogen activator inhibitor-1 (PAI1), SERPINE1 (gene 5054); assay: BSK_BE3C_PAI1: BioMAP Diversity Plus: BE3C Assay for Plasminogen activator inhibitor-1 (PAI1) Biomarker Activity (AID 2283037); conditions: primary human bronchial epithelial cells; actives raise or lower the signal
How it was run: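 Primary human lung bronchial epithelial cells; chemical dosing; 24 h; PAI-1 measured by ELISA; bidirectional fit referenced to DMSO as negative control.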

[17] = read-out: urokinase plasminogen activator (uPA), PLAU (gene 5328); assay: BSK_BE3C_uPA: BioMAP Diversity Plus: BE3C Assay for urokinase plasminogen activator (uPA) Biomarker Activity (AID 2283038); conditions: primary human bronchial epithelial cells; actives raise or lower the signal
How it was run: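 ELISA for uPA on human primary bronchial epithelial cultures 24 h post-treatment, gain or loss against DMSO. Parallel SRB staining (0.1% after 10% TCA fixation, 560 nm) assessed overt cytotoxicity.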

[18] = read-out: Urokinase-type plasminogen activator receptor (uPAR), PLAUR (gene 5329); assay: BSK_BE3C_uPAR: BioMAP Diversity Plus: BE3C Assay for Urokinase-type plasminogen activator receptor (uPAR) Biomarker Activity (AID 2283039); conditions: primary human bronchial epithelial cells; actives raise or lower the signal
How it was run: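 Human bronchial epithelial primary cells; chemical exposure 24 h; uPAR by ELISA; bidirectional fit vs DMSO control.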

[19] = read-out: Vascular endothelial growth factor receptor 2 (Homo sapiens) (UniProt P35968); assay: BSK_4H_VEGFRII: BioMAP Diversity Plus: 4H Assay for Vascular endothelial growth factor receptor 2 (VEGFR2) Biomarker Activity (AID 2283031); conditions: primary human endothelial cells (HUVEC); actives raise or lower the signal;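 for AC50: cell-surface VEGFR2 protein level quantified by ELISA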
How it was run: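 Measured by ELISA after 24 h of compound treatment: VEGFR2 on primary human umbilical vein endothelial cells, fitted in both directions relative to DMSO. Parallel cultures received SRB staining (560 nm) for overt cytotoxicity.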

[20] = read-out: Matrix Metallopeptidase 1 (MMP1), MMP1 (gene 4312); assay: BSK_BE3C_MMP1: BioMAP Diversity Plus: BE3C Assay for Matrix Metallopeptidase 1 (MMP1) Biomarker Activity (AID 2283024); conditions: primary human bronchial epithelial cells; actives raise or lower the signal
How it was run: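 Human bronchial epithelial cells (BE3C system) exposed to compound for 24 h; MMP1 then quantified by ELISA. Activity was fitted in both directions relative to DMSO.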

Measured: AC50

COc1ccc(S(=O)(=O)N2C(=O)[C@@](c3ccccc3OC)(N3C[C@H](O)C[C@H]3C(=O)N(C)C)c3cc(Cl)ccc32)c(OC)c1
active: [1] 31.5 µM | [4] 27 µM | [5] 39 µM | [7] 29.3 µM | [10] 8.31 µM
not listed: [19] | [20]
inactive: all other assays above

CC(=O)C(C)=CC1C(C)=CCCC1(C)C (stereo not given)
not listed: [3] | [20]
inactive: all other assays above

OC[C@@H](O)[C@@H](O)[C@H](O)[C@H](O)CO
not listed: [3] | [20]
inactive: all other assays above

CN[C@H]1CC[C@@H](c2ccc(Cl)c(Cl)c2)c2ccc(S(N)(=O)=O)cc21
active: [1] 23.9 µM | [2] 37.8 µM | [4] 16 µM | [20] 31.8 µM | [5] 14.4 µM | [7] 18.2 µM | [8] 34 µM | [9] 4.65 µM | [10] 20 µM | [19] 20 µM | [11] 31.4 µM | [12] 17.3 µM | [13] 37 µM | [14] 36.7 µM | [15] 31.1 µM | [16] 32.5 µM | [17] 31.1 µM | [18] 30.2 µM

O=C(O)CCCCC(=O)O
not listed: [3] | [19]
inactive: all other assays above

Cc1ccccc1Cl
not listed: [3] | [6] | [20]
inactive: all other assays above

Cc1nc(-c2ccc3c(c2)CCN(CCC2CCC(NC(=O)/C=C/c4ccc(F)cc4)CC2)CC3)no1 (stereo not given)
inactive: [2] | [8] | [10] | [15] | [16] | [18]
active: [1] 7.5 µM | [4] 6.26 µM | [5] 6.4 µM | [6] 5.65 µM | [7] 6.89 µM | [9] 9.3 µM | [11] 12.8 µM | [12] 9.3 µM | [13] 15 µM | [14] 13.5 µM | [17] 9.94 µM

CC1(C)CC(N=C=O)CC(C)(CN=C=O)C1 (stereo not given)
active: [5] 39 µM
not listed: [3] | [6] | [19] | [20]
inactive: all other assays above

COc1cc(/C=C/C(=O)CC(=O)/C=C/c2ccc(O)c(OC)c2)ccc1O
inactive: [3]

Oc1ccc2c(c1)OC[C@@H](N1CCC(O)(c3ccc(F)cc3)CC1)[C@H]2O
not listed: [3] | [19] | [20]
inactive: all other assays above

Nc1ccc2c(c1)C(=O)c1ccccc1C2=O
not listed: [3] | [19] | [20]
inactive: all other assays above

C[Si]1(C)O[Si](C)(C)O[Si](C)(C)O[Si](C)(C)O1
not listed: [3] | [6]
inactive: all other assays above

C=CCOC(=O)c1ccccc1C(=O)OCC=C
not listed: [3] | [19] | [20]
inactive: all other assays above

CCCc1cc(=O)[nH]c(=S)[nH]1
not listed: [3] | [6] | [20]
inactive: all other assays above

COCCOCCOC
not listed: [3] | [20]
inactive: all other assays above
